Reference: PubChem BioAssay AID1259373 (The Scripps Research Institute Molecular Screening Center, 2018)
This is one part of the list. Unmarked numbers belong to inactive results. The rule behind the calls is not given here.

Assay: signal-interfering artefacts in bead proximity readout – biochemical, AlphaScreen, HTS, counter-screen, dose response (AID 1259373)
Settings: AlphaScreen optical interference counterscreen, cell-free
With CCc1ccc(NC(=O)CS(=O)CC(=O)NCCCc2ccccc2)cc1 (centres undefined) the IC50 was over 6.48 µM.
COc1cc(N2CCOCC2)ccc1Nc1cc(Nc2ccccc2-n2cccn2)c(C(F)(F)F)cn1 showed an IC50 of over 6.48 µM.
COc1ccc2c(c1)CC(c1nc(Nc3ccc4cnccc4c3)c3ccccc3n1)CO2 (centres undefined) gave an IC50 of over 6.48 µM.
COc1ccc2c(c1)CC(C(=O)Nc1ccc(-c3cn[nH]c3)cc1OCc1ccccc1)CO2 (centres undefined) gave an IC50 of over 6.48 µM.
CC[C@@H]1NC(=O)[C@H]2CN(C(=O)NCc3ccccc3)CCN2C1=O showed an IC50 of over 6.48 µM.
C[C@@H](OCc1ccccc1)[C@@H]1NC(=O)[C@H]2CN(C(=O)Nc3cccc(F)c3)CCN2C1=O gave an IC50 of over 6.48 µM.
O=C(Nc1ccc(-c2ccncc2)c(C(F)(F)F)c1)C1COc2ccccc2O1 (centres undefined) showed an IC50 of over 6.48 µM.
In the case of COc1ccc2c(c1)CC(C(=O)Nc1ccc(-c3cn[nH]c3)cc1OCC(N)=O)CO2 (centres undefined), the IC50 is reported as over 6.48 µM.
Work on CCOc1ccccc1N1CCN(Cc2cc(OC)c(O)c([N+](=O)[O-])c2)CC1 yielded an IC50 of over 6.48 µM.
O=C(Cc1cccs1)N/N=C\C=C\c1ccco1 gave an IC50 of over 6.48 µM.
NC(=O)COC(=O)/C=C/c1ccc(I)o1 showed an IC50 of over 7.27 µM.
C/C(N)=C(/C#N)C(=O)COC(=O)c1c2c(nc3ccccc13)/C(=C/c1ccco1)CC2 showed an IC50 of over 6.27 µM.
Molecule Cc1ccc(NC(=O)COC(=O)CCC(=O)Nc2sc3c(c2C(N)=O)CCC3)cc1F has an IC50 of over 6.95 µM.
Work on c1cc2c(cc1CNc1nc(Nc3ccc(N4CCOCC4)cc3)c3ncn(C4CCCCC4)c3n1)OCO2 yielded an IC50 of over 6.62 µM.
